# Measured values published in PMC11062922 (Nature Chemical Biology, 2023).
# Like-named read-outs stand apart in the source and are kept apart here.
# Assays:
# Design in all cases: species or system human, MV4-11 + K-562 + COLO205 + SK-N-BE2 + OVCAR-8
# ACVR1B = settings: read-out: apparent Kd, n = 1
# ADCK3 = settings: read-out: apparent Kd; compound concentrations:100 nM and 1000 nM (sheet 'Samples'); n = 1
# NQO2 = settings: read-out: apparent Kd; compound concentrations:100 nM and 1000 nM (sheet 'Samples'); n = 1
# TGFBR1 = settings: read-out: apparent Kd, n = 1
# CSNK1D = settings: read-out: apparent Kd, n = 1
# CSNK1E = settings: read-out: apparent Kd, n = 1
# ILK = settings: read-out: apparent Kd; compound concentrations:100 nM and 1000 nM (sheet 'Samples'); n = 1
# MAP2K1 = settings: read-out: apparent Kd; compound concentrations:100 nM and 1000 nM (sheet 'Samples'); n = 1
# MAP2K2 = settings: read-out: apparent Kd; compound concentrations:100 nM and 1000 nM (sheet 'Samples'); n = 1
# PIK3CA = settings: read-out: apparent Kd; compound concentrations:100 nM and 1000 nM (sheet 'Samples'); n = 1
# PIK3CD = settings: read-out: apparent Kd; compound concentrations:100 nM and 1000 nM (sheet 'Samples'); n = 1
# PRKD2 = settings: read-out: apparent Kd; compound concentrations:100 nM and 1000 nM (sheet 'Samples'); n = 1
# PRKD3 = settings: read-out: apparent Kd; compound concentrations:100 nM and 1000 nM (sheet 'Samples'); n = 1
# PSMC3 = settings: read-out: apparent Kd; compound concentrations:100 nM and 1000 nM (sheet 'Samples'); n = 1
# AKT3 = settings: read-out: apparent Kd; compound concentrations: 100 nM and 1000 nM (sheet 'Samples'), CATDS: 5.7187277937225903E-2; n = 1
# CIT = settings: read-out: apparent Kd, compound concentrations: 100 nM and 1000 nM (sheet 'Samples'), n = 1
# CSNK1A1 = settings: read-out: apparent Kd; compound concentrations: 100 nM and 1000 nM (sheet 'Samples'), CATDS: 7.2342208976373404E-2; n = 1
# MAPK10 = settings: read-out: apparent Kd; compound concentrations: 100 nM and 1000 nM (sheet 'Samples'), CATDS: 8.4251059270540496E-2; n = 1
# MAPK14 = settings: read-out: apparent Kd, compound concentrations: 100 nM and 1000 nM (sheet 'Samples'), n = 1
# MAPK9 = settings: read-out: apparent Kd; compound concentrations: 100 nM and 1000 nM (sheet 'Samples'), CATDS: 7.1166451805227196E-2; n = 1
# MAPKAPK2 = settings: read-out: apparent Kd, compound concentrations: 100 nM and 1000 nM (sheet 'Samples'), n = 1
# MYLK3 = settings: read-out: apparent Kd; compound concentrations: 100 nM and 1000 nM (sheet 'Samples'), CATDS: 7.2718608613227403E-2; n = 1
# RIPK2 = settings: read-out: apparent Kd, compound concentrations: 100 nM and 1000 nM (sheet 'Samples'), n = 1
# ACVR2B = settings: read-out: apparent Kd; compound concentrations: 100 nM and 1000 nM (sheet 'Samples'), CATDS: 3.61499985403008E-2; n = 1
# BUB1 = settings: read-out: apparent Kd; compound concentrations: 100 nM and 1000 nM (sheet 'Samples'), CATDS: 2.9368799543599802E-2; n = 1
# EPHA1 = settings: read-out: apparent Kd; compound concentrations: 100 nM and 1000 nM (sheet 'Samples'), CATDS: 4.4029751359189198E-2; n = 1
# FLT3 = settings: read-out: apparent Kd; compound concentrations: 100 nM and 1000 nM (sheet 'Samples'), CATDS: 4.1263088221053297E-2; n = 1
# FRK = settings: read-out: apparent Kd; compound concentrations: 100 nM and 1000 nM (sheet 'Samples'), CATDS: 4.1342549308714401E-2; n = 1
# FYN = settings: read-out: apparent Kd; compound concentrations: 100 nM and 1000 nM (sheet 'Samples'), CATDS: 3.5075113560986498E-2; n = 1
# NLK = settings: read-out: apparent Kd; compound concentrations: 100 nM and 1000 nM (sheet 'Samples'), CATDS: 0.113621067973222; n = 1
# PKN3 = settings: read-out: apparent Kd; compound concentrations: 100 nM and 1000 nM (sheet 'Samples'), CATDS: 8.07286972312308E-2; n = 1
# PTK6 = settings: read-out: apparent Kd; compound concentrations: 100 nM and 1000 nM (sheet 'Samples'), CATDS: 4.3994171841747899E-2; n = 1
# RET = settings: read-out: apparent Kd; compound concentrations: 100 nM and 1000 nM (sheet 'Samples'), CATDS: 0.126907733860845; n = 1
# RIPK3 = settings: read-out: apparent Kd; compound concentrations: 100 nM and 1000 nM (sheet 'Samples'), CATDS: 3.6654773493518103E-2; n = 1
# SIK3 = settings: read-out: apparent Kd; compound concentrations: 100 nM and 1000 nM (sheet 'Samples'), CATDS: 2.9281323909689301E-2; n = 1
# SLK = settings: read-out: apparent Kd; compound concentrations: 100 nM and 1000 nM (sheet 'Samples'), CATDS: 3.3087406541094599E-2; n = 1
# TESK2 = settings: read-out: apparent Kd; compound concentrations: 100 nM and 1000 nM (sheet 'Samples'), CATDS: 3.8437234907131197E-2; n = 1
# TGFBR2 = settings: read-out: apparent Kd; compound concentrations: 100 nM and 1000 nM (sheet 'Samples'), CATDS: 8.5809969501024E-2; n = 1
# [1] = compound concentrations:100 nM and 1000 nM (sheet 'Samples')
smiles,measurement,setting,value
N#Cc1ccc(-c2cc(-c3c[nH]nc3-c3ccccn3)ccn2)cc1 [GW693028X],potency estimated from few doses,ACVR1B; [1],872 nM
same,potency estimated from few doses,ADCK3,671 nM
same,potency estimated from few doses,NQO2,773 nM
same,potency estimated from few doses,TGFBR1; [1],263 nM
Cc1cc(Nc2nc(-c3cccc(C)n3)nc3ccccc23)ccn1 [GW872411X],potency estimated from few doses,ACVR1B; [1],471 nM
same,potency estimated from few doses,CSNK1D; [1],1530 nM
same,potency estimated from few doses,CSNK1E; [1],1700 nM
same,potency estimated from few doses,ILK,1610 nM
same,potency estimated from few doses,MAP2K1,2130 nM
same,potency estimated from few doses,MAP2K2,1690 nM
same,potency estimated from few doses,PIK3CA,247 nM
same,potency estimated from few doses,PIK3CD,155 nM
same,potency estimated from few doses,PRKD2,4.12 nM
same,potency estimated from few doses,PRKD3,6.25 nM
same,potency estimated from few doses,PSMC3,1810 nM
same,potency estimated from few doses,TGFBR1; [1],182 nM
Nc1nccc(-c2c(-c3ccc(F)cc3)ncn2CCCN2CCOCC2)n1 [SB-216385],potency estimated from few doses,"ACVR1B; compound concentrations: 100 nM and 1000 nM (sheet 'Samples'), CATDS: 6.1592389938983201E-2",1120 nM
same,potency estimated from few doses,AKT3,1440 nM
same,potency estimated from few doses,CIT; CATDS: 5.03714140810754E-2,2400 nM
same,potency estimated from few doses,CSNK1A1,712 nM
same,potency estimated from few doses,"CSNK1D; compound concentrations: 100 nM and 1000 nM (sheet 'Samples'), CATDS: 0.22591064083460399",86.6 nM
same,potency estimated from few doses,"CSNK1E; compound concentrations: 100 nM and 1000 nM (sheet 'Samples'), CATDS: 0.181188642263544",120 nM
same,potency estimated from few doses,MAPK10,493 nM
same,potency estimated from few doses,MAPK14; CATDS: 0.16940162518750301,134 nM
same,potency estimated from few doses,MAPK9,743 nM
same,potency estimated from few doses,MAPKAPK2; CATDS: 7.7439810634818695E-2,601 nM
same,potency estimated from few doses,MYLK3,703 nM
same,potency estimated from few doses,RIPK2; CATDS: 6.8187313119451795E-2,834 nM
same,potency estimated from few doses,"TGFBR1; compound concentrations: 100 nM and 1000 nM (sheet 'Samples'), CATDS: 5.4047908089072998E-2",1770 nM
Nc1ncnc2c1ncn2-c1cccc(F)c1 [SKF-97560],potency estimated from few doses,"ACVR1B; compound concentrations: 100 nM and 1000 nM (sheet 'Samples'), CATDS: 5.4958812802740099E-2",352 nM
same,potency estimated from few doses,ACVR2B,987 nM
same,potency estimated from few doses,BUB1,2060 nM
same,potency estimated from few doses,CIT; CATDS: 3.19087660473499E-2,1490 nM
same,potency estimated from few doses,"CSNK1D; compound concentrations: 100 nM and 1000 nM (sheet 'Samples'), CATDS: 4.1820376814662601E-2",661 nM
same,potency estimated from few doses,"CSNK1E; compound concentrations: 100 nM and 1000 nM (sheet 'Samples'), CATDS: 3.1298508243452101E-2",1600 nM
same,potency estimated from few doses,EPHA1,581 nM
same,potency estimated from few doses,FLT3,684 nM
same,potency estimated from few doses,FRK,681 nM
same,potency estimated from few doses,FYN,1080 nM
same,potency estimated from few doses,MAPK14; CATDS: 3.4547137011971901E-2,1140 nM
same,potency estimated from few doses,MAPKAPK2; CATDS: 3.21088228610018E-2,1450 nM
same,potency estimated from few doses,NLK,94.9 nM
same,potency estimated from few doses,PKN3,168 nM
same,potency estimated from few doses,PTK6,582 nM
same,potency estimated from few doses,RET,80 nM
same,potency estimated from few doses,RIPK2; CATDS: 0.22838556729877599,34.9 nM
same,potency estimated from few doses,RIPK3,948 nM
same,potency estimated from few doses,SIK3,2090 nM
same,potency estimated from few doses,SLK,1310 nM
same,potency estimated from few doses,TESK2,828 nM
same,potency estimated from few doses,"TGFBR1; compound concentrations: 100 nM and 1000 nM (sheet 'Samples'), CATDS: 6.0050656716600502E-2",293 nM
same,potency estimated from few doses,TGFBR2,151 nM
